Bioassay records deposited in PubChem by National Center for Advancing Translational Sciences (NCATS).
ClpP mod = qHTS Assay for Activators of ClpP; ATP-dependent Clp protease proteolytic subunit (Bacillus subtilis (strain 168)), P80244; purified B. subtilis ClpP, FRET peptide cleavage, 20 min; Potency, µM (series often up to 57.5 µM); 1.9% of 340,000 active; AID 651965, 2013; active = well fitted falling curve with a large enough effect; inconclusive = small, poorly fitted or top-dose-only effect; inactive = no such curve, though single readings can be large or run the other way; note: the source files actives as falling curves though it sought activators and does not explain the sign; nearly all actives have a fitted effect of over 65% in size
Target sequence (P80244 whole entry, looked up): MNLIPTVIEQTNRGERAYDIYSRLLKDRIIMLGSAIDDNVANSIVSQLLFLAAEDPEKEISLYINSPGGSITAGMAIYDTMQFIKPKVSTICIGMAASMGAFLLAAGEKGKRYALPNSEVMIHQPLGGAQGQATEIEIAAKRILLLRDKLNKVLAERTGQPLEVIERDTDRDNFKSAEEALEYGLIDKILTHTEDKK
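ClpP 10 microg/mL final, pH 8 Tris/KCl buffer with BSA, glycerol, Tween-20; compound pinned in; FRET-FV substrate; RT 20 min; Ex320/Em430; ΔFRET vs ADEP 5.8 microM, DMSO, no enzyme.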
rTrxR1 inhibitor = qHTS Assay for Inhibitors of Mammalian Selenoprotein Thioredoxin Reductase 1 (TrxR1): qHTS. recombinant rTrxR1, NADPH fluorescence consumption, selenite substrate. Potency, µM (doses to about 114 µM), hits mostly inhibitors. 1% of 390,000 active; note: nearly all actives have a fitted effect of over 65% in size
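Rat TrxR1 (90 nM in the dispensed reagent) was pre-reduced with 400 uM NADPH for 5 min at room temperature, then incubated with compound for 15 min. After 400 uM selenite was added, NADPH fluorescence (Ex 340/Em 450 nm) was followed for 8 min.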
Anesthetic bind = qHTS Assay for Identification of Novel General Anesthetics; AID 485281, 2010; Ferritin light chain (Equus caballus), P02791; Potency, µM (top dose mostly 77.5 µM), usual class: inhibitors; apoferritin/1-aminoanthracene competitive binding, fluorescence; 0.074% of 350,000 active; note: nearly all actives have a fitted effect of over 20% in size
Target sequence (P02791 2-175 limits assumed): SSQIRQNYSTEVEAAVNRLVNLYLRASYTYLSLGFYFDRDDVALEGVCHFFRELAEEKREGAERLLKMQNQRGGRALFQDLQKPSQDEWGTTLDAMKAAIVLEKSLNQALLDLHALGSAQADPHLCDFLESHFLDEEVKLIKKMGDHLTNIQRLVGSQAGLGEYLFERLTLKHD
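Horse-spleen apoferritin (10 uM) in 50% saturated 1-aminoanthracene in PBS was incubated 10 min at room temperature with compound. Fluorescence (ex 380, em 535 nm) was normalized to free and bound 1-AMA, with concentration-response fitted by a four-parameter Hill equation.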
TrxR1 substrate = qHTS Assay for Substrates of Mammalian Selenoprotein Thioredoxin Reductase 1 (TrxR1): qHTS; purified TrxR1 substrate turnover, NADPH consumption readout; Thioredoxin reductase 1, cytoplasmic (Rattus norvegicus), O89049; 0.01% of 390,000 active; Potency, µM (top dose mostly 114 µM); note: nearly all actives have a fitted effect of over 50% in size
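Rat TrxR1, dispensed at 90 nM, was prereduced with 400 uM NADPH (final) for 5 min at ~22 deg C, then incubated with compound 15 min before 400 uM selenite. A first-read NADPH fluorescence drop versus no-compound background flagged substrates.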
miR-21 reporter = qHTS Assay for Modulators of miRNAs and/orActivators of miR-21. HeLa miR-21 FLuc reporter, luciferase, 48 h. Potency, µM (series often up to 38.3 µM), actives largely listed as activators. 340,000 tested, under 10 active. AID 2288, 2010;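 note: miR-21 action dims this reporter so a rising signal means less miR-21 action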
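HeLa cells stably expressing CMV-driven firefly luciferase with a downstream miR-21 binding sequence, endogenously expressing miR-21, were treated with titrations (up to about 40uM final) for 48 hours at 37 degree Celsius. Luciferase luminescence was read after lysis.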
Numbers stand for hits; n = inactive; u = inconclusive; x = not tested or not shown; ! = not confirmed by another sample; [ ] = dose if it differs, or a comment. Rows were chosen to be rich in hits. Some 2.5% of all compounds tested hit in one or more screens of this group. Unless noted, calls come from the whole dose curve; as a rule, active = well fitted curve in the direction sought with a large enough effect; inconclusive = small, poorly fitted or top-dose-only effect, or another doubt; inactive = no such curve, though single readings can be large; an effect the other way counts as inactive or inconclusive.

SMILES	ClpP mod	rTrxR1 inhibitor	Anesthetic bind	TrxR1 substrate	miR-21 reporter
CCc1sc(C(=O)Nc2cc(Cl)ccc2N2CCCCC2)cc1C	22.4µM	n	n	n	n
O=C(Oc1ccccc1[N+](=O)[O-])c1cccnc1	n	14.1µM	n	n	n
CC1CCN(c2oc(-c3ccc(COc4ccccc4)o3)nc2C#N)CC1	15.8µM	n	n	n	n
Cc1cc(-c2csc(NC(=O)c3cccc(S(=O)(=O)N(C)C)c3)n2)c(C)n1-c1ccccc1	14µM	n	n	n	n
COc1ccc(OC)c2c1C(=O)C(Cl)=C(Cl)C2=O	n	0.16µM	n	n	n
COc1ccc(C(=O)c2coc(-c3ccccc3C(=O)O)c2C(=O)O)cc1	n	n	n	n	n
O=C(c1cc2cc3ccc(Cl)cc3nc2o1)N1CCN(c2cccc(Cl)c2)CC1	n	n	n	n	n
Cc1ccc(CNC(=O)Cn2c3ncccc3c(=O)n2-c2ccc(C)cc2)cc1	u	n	n	n	n
COc1ccc(-c2cc(C(=O)Oc3ccc([N+](=O)[O-])cc3)c3ccccc3n2)cc1	28.2µM	n	n	n	n
CCN(CCCNC(=O)CSc1cc(=O)n(CC)c2ccccc12)c1cccc(C)c1	n	n	n	n	n
Cc1cccc(-c2nc(CS(=O)CC(=O)NC3CCCC(C)C3C)c(C)o2)c1 (configuration not stated)	n	15.8µM	u	n	n
CCC(C)Sc1cccc(-c2nc3ccc(C)cn3c2NC2CCCCC2)c1 (configuration not stated)	16µM!	n	x	n	x
CC(=O)O[C@H]1CC(C)(C)C(=C=C/C(C)=C/C=C/C(C)=C/C=C/C=C(C)/C=C/C=C(\C)C(=O)C[C@@]23O[C@]2(C)C[C@@H](O)CC3(C)C)[C@](C)(O)C1	n	35.5µM	n	n	n
COc1ccc2[nH]c(=O)c(CN(Cc3cccnc3)C(=O)Nc3ccccc3)cc2c1	31.6µM	n	n	n	n
CCc1ccc(NC(=O)N2CCN(Cc3cc(=O)n4nc(-c5ccccc5OC)sc4n3)CC2)cc1	n	n	n	n	n
Cc1ccc(C(=O)N/C(=C/c2ccco2)C(=O)NCC2CCCO2)cc1 (configuration not stated)	n	u	n	n	n
CCCCCCCCCC[n+]1ccc(/C=C/c2ccc(N(C)C)cc2)c2ccccc21	n	u	x	n	x
O=C(/C=C/c1ccc2c(c1)OCO2)NCc1ccco1	28µM	u	n	n	n
CCOC(=O)c1ccccc1NC(=O)N1CCN2CCCCC2C1 (configuration not stated)	n	n	n	n	n
CCCc1nn2c(=O)cc(COC(=O)c3ccc(NC(=O)c4cccs4)cc3)nc2s1	n	n	n	n	n
CC(=O)N1CCN(C(=O)CN2C(=O)NC(C)(c3ccc4ccccc4c3)C2=O)CC1 (configuration not stated)	n	n	x	n	x
CC1=C(C(=O)OC(C)C)C(c2ccc(N(C)C)cc2)C2=C(CC(C)(C)CC2=O)N1 (configuration not stated)	n	n	n	n	n
Cc1ccc(S(=O)(=O)N/N=C\c2ccc([N+](=O)[O-])o2)cc1	n	u	n	n	n
CN(C(=O)CSc1nc2ccc(NC(=O)COc3ccc(F)cc3)cc2s1)c1ccccc1	n	n	n	n	u
CCOC(=O)Cc1c(C)nc2c(-c3ccccc3)c[nH]n2c1=O	15.8µM	n	n	n	n
O=C(COC(=O)CC1CC2CCC1C2)NC(=O)NCc1ccco1 (configuration not stated)	n	n	13µM	n	n
Cc1ccc(C(=O)CCS(=O)(=O)c2ccc(Br)cc2)cc1	n	0.501µM	n	n	n
